Experimental findings from PubChem BioAssay (Tox21) are described below.

Records with an inconclusive call do not appear. The source made the active and inactive calls. The call rests on the fitted dose curve; in most records, active means well fitted cell-killing curve with a large enough effect in the repeat runs; inconclusive means weak or mixed curves, or effect the other way; inactive means flat fitted curve, though single readings scatter.
On the % scale 0 is the no-effect control and ±100 the full control effect.

The nature of the assay: qHTS assay to identify small molecule antagonists of the androgen receptor (AR) signaling pathway using the MDA cell line in the presence of 0.5 nM R1881 - cell viability counter screen (AID 1259242). Further: nearly all actives have a fitted effect of over 45% in size. The following applies: MDA-kb2 viability, CellTiter-Fluor protease fluorescence, 16 h; series mostly up to 92.4 µM. An excerpt:
U.S. Tox21 Program National Center for Advancing Translational Sciences [NCATS] NIH Chemical Genomics Center [NCGC] U.S. Environmental Protection Agency [EPA] National Institutes of Environmental Health Sciences [NIEHS] National Toxicology Program [NTP] U.S. Food and Drug Administration [FDA] Tox21 Assay Overview: Androgen receptor (AR) is an important member of the nuclear receptor family. Its signaling plays a critical role in AR-dependent prostate cancer and other androgen related diseases. Considerable attention has been given in the past decades to develop methods to study and screen for the environmental chemicals that have the potential to interfere with metabolic homeostasis, reproduction, developmental and behavioral functions. Therefore AR binding assay for screening androgen antagonists can be used to identify potential endocrine disruptors. MDA-kb2 cells (from ATCC, deposited by Wilson et al.) were used to screen for AR inhibitors against Tox21 compound libraries. These cells are human breast carcinoma cells that were stably transfected with a luciferase reporter gene under control of the MMTV promoter that contains response elements for both androgen receptor (AR) and glucocorticoid receptor (GR). The current screening for identification of AR inhibitors against Tox21 libraries used lower concentration of (0.5 nM) R1881 as a stimulator. The cytotoxicity of the Tox21 compound libraries against MDA-kb2 cell line was tested by measuring live-cell protease activity using CellTiter-Fluor assay in the same wells.
Tox21 Assay Protocol Summary: MDA-kb2 cells (cells cultured without CO2) were dispensed at 3,000 cells/well in 4 uL of culture medium into white wall/solid-bottom 1536-well plates (Corning Life Sciences, Corning, NY) using a Multidrop Combi (ThermoFisher Scientific, Waltham, MA) dispenser. After the assay plates were incubated at a 37C and 0% CO2 for 5 hr, 23 nL of compounds dissolved in DMSO, positive controls or DMSO only was transferred to the assay plate by a Pintool station (Kalypsys, San Diego, CA). The transfer of compounds was followed by the addition of 1 uL of 0.5 nM (final concentration) agonist (R1881)/culture medium using a Flying Reagent Dispenser (FRD, Aurora Discovery, San Diego, CA). The plates were incubated at 37C and 0% CO2 for 16 hr. For cytotoxicity assay, 1 uL of CellTiter-Fluor reagent (Promega Corporation, Madison, WI) was added to each well using the FRD and after 30 min incubation at 37C and 0% CO2, The fluorescence intensity was measured using ViewLux plate reader (PerkinElmer, Shelton, CT).
For orientation: In qHTS, concentration-response curves come from the screen itself.
Turning to `NS(=O)(=O)c1cc(-c2nn[nH]n2)c(NCc2cccs2)cc1Cl`, the result was inactive. Same read-out and setting: under `COc1nc(C)nc(NC(=O)NS(=O)(=O)c2ccccc2OCCCl)n1` stands “inactive”.

With `Cc1onc(-c2ccccc2)c1C(=O)Cl`, the outcome was inactive. The same measure, in the same setting: for `c1ccc(CN(CC2=NCCN2)c2ccccc2)cc1` the value was “inactive”; for `CC1CN(c2ccccc2)NC1=O` (stereo not given), “inactive”; for `CCCCCCCOC(=O)CCC`, “inactive”. As to `O=C(CCCl)NCc1ccccc1`, the result was inactive.

Regarding `Cc1cc2nc(N)sc2cc1C`, the outcome was inactive. On the same count and under the same terms, under `CCCCCCCCCCCCCCCCOP(=O)([O-])OCC[N+](C)(C)C` stands “inactive”. On the same count and under the same terms, for `COc1ccc2nc(NC(=O)Nc3ccccc3)sc2c1` the value was “inactive”; for `C=CC(C)(O)CC/C=C(\C)CCC=C(C)C` (stereo not given), “inactive”; for `C/C(=N\O)[C@@H](C)NCC(C)(C)CN[C@H](C)/C(C)=N/O`, “inactive”. Still for that read-out and setting: under `NC(=O)NS(=O)(=O)c1ccc(Cl)cc1` stands “inactive”.

In the case of `CN(CCCN1c2ccccc2CCc2ccccc21)CC(=O)c1ccc(Cl)cc1`, the outcome was inactive. The same measure, in the same setting: for `NCCCN1CCN(CCCN)CC1` the value was “inactive”; for `CCCCOc1cc(C(=O)NCCN(CC)CC)c2ccccc2n1`, “inactive”; for `Cc1ccc(C=O)s1`, “inactive”. In the case of `C=C(C)C(=O)OCCOP(=O)(O)O`, the result was inactive. `CN1CCN(c2c(F)cc3c(=O)c(C(=O)O)cn(CCF)c3c2F)CC1`: the outcome was inactive. For `O=C(O)CN(CCN(CC(=O)O)CC(=O)O)CCN(CC(=O)O)CC(=O)O`, the viability change, negative = cytotoxic was 3.41% [at 19 µM] (inactive). On to `CCCCNC(=S)NCCCC`, for which the outcome was inactive. On the same count and under the same terms, under `CC(C)OC(C)C` stands “inactive”. In the case of `O=C1C=CC(=O)O1`, the result was inactive.

As for `O=[N+]([O-])c1nccn1CO[C@@H](CO)[C@H](O)CO`, the outcome was inactive. The same measure, in the same setting: for `O=C(O)[C@@H](O)[C@H](O)[C@H](O)[C@@H](O)C(=O)O` the value was “inactive”.

As to `COC(=O)c1ccc(OC)cc1`, the result was inactive. On the same count and under the same terms, for `CCCCCCCCc1ccc(S(=O)(=O)O)cc1` the value was “inactive”.

Consider `O=C(O)c1cccc(Cl)c1Cl`, for which the outcome was inactive. On the same count and under the same terms, under `N#Cc1ccc(C(c2ccc(C#N)cc2)n2cncn2)cc1` stands “inactive”.

In the case of `C[C@]12C(=O)OC(=O)[C@H]1[C@H]1C=C[C@@H]2C1`, the result was inactive.

With `C[C@@H]1CN(c2c(F)c(N)c3c(=O)c(C(=O)O)cn(C4CC4)c3c2F)C[C@H](C)N1`, the viability change, negative = cytotoxic is 0.0147% [at 19 µM] (inactive). Consider `O=C(C(Cl)Cl)N1CCOC12CCCCC2`, for which the result was inactive.

For `CCCCC(CC)COC(=O)COc1cc(Cl)c(Cl)cc1Cl` (stereo not given), the outcome was inactive. On the same count and under the same terms, for `Cc1c(N)cccc1N` the value was “inactive”. Regarding `CCN(CC)C(=O)N(CC)CC`, the outcome was inactive.

Turning to `CCC1(C)NC(=O)NC1=O` (stereo not given), the result was inactive. The same measure, in the same setting: for `COc1ccccc1N1CCN(CCCNc2cc(=O)n(C)c(=O)n2C)CC1` the value was “inactive”; for `CCCOc1ccc2c(c1)CC[C@@H]1[C@@H]2CC[C@]2(C)C(OC)CC[C@@H]12` (stereo not given in full), “inactive”. The same measure, in the same setting: for `CC(C)=CCCC(C)CCOC=O` (stereo not given) the value was “inactive”; for `CC(C)S`, “inactive”.
